# Data reported in PubChem BioAssay AID651780 (The Scripps Research Institute Molecular Screening Center, 2012).
# Among all 2,400 compounds or so, about 1,800 (75%) were called active. No stated cut-off is given here; in the data, active means inhibition above about 22%; inactive means the rest. So high a share suggests a set chosen from earlier hits. These entries were drawn from the full list.
# Assay: calcium response inhibition in counter-screen line – cell-based, fluorescence, counter-screen for hTAAR1 antagonist project (AID 651780);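 further: CHO-Ga16 host cells stimulated with ATP at an EC80 level; 0% = agonist EC80 plus vehicle and 100% = vehicle without agonist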
# Conditions: counterscreen cell line, antagonist mode, at 3 µM, stronger effect = higher value
row,Structure (SMILES),inhibition
1,COc1ccc(OC)c2[nH]c(=O)c(CCNC(=O)C(=O)c3c[nH]c4ccccc34)cc12,26.8% (active)
2,CC(=O)OCCN(CCCn1c(-c2ccncc2)nc2ccccc21)c1nc(-c2ccc(C)cc2)cs1,24.1% (active)
3,O=S(=O)(c1cccs1)N1CCCc2nc(-c3ccc(Br)cc3)ccc21,33.3% (active)
4,O=C(CCc1ccccc1)Nc1cccc(-c2nnc(-c3ccco3)o2)c1,25.8% (active)
5,COc1ccc(-c2nn(-c3ccccc3)cc2C(=O)Nc2nccs2)cc1OC,24.8% (active)
6,COc1ccc(CCNC(=O)C(=O)NCC2OCCN2S(=O)(=O)c2ccc(OC)c(C)c2)cc1 (stereo not given),23.7% (active)
7,O=C(NCCN1CCOCC1)c1ccc(/C=C2\Sc3ccccc3N(Cc3ccc(F)cc3)C2=O)cc1,35.2% (active)
8,Fc1ccc(/C=N/Nc2nc(-c3cccnc3)nc3ccccc23)cc1,25.1% (active)
9,Clc1ccc(Nc2ncnc3c2nnn3Cc2ccccc2)cc1,9.4% (inactive)
10,CCOc1ccc(N2CC(C(=O)N/N=C/c3sccc3C)CC2=O)cc1 (stereo not given),10.5% (inactive)
11,O=C(O)c1ccc(NC(=O)c2cn(-c3ccccc3)nc2-c2ccc(Cl)cc2)cc1,36.1% (active)
12,Cc1cccc(NC(=O)c2ccc(COc3ccccc3[N+](=O)[O-])o2)n1,15.8% (inactive)
13,Cc1ccc(C)c(N2CCN(C(=O)CCCCCn3c(=S)[nH]c4ccc(N5CCOCC5)cc4c3=O)CC2)c1,44.4% (active)
14,CC(C)N(Cc1ccccc1)C(=O)COC(=O)c1ccccc1SCC(=O)N1CCCC1,30.8% (active)
15,Cc1ccc2c(c1)N(CC(=O)NCCc1ccc(Cl)cc1)C(=O)c1cccnc1O2,22.1% (active)
16,COc1ccc(NC(=O)C2CCCN(S(=O)(=O)c3cccc4cccnc34)C2)cc1OC (stereo not given),29.3% (active)
17,COc1cc(/C=C2/C(=O)ON=C2C)ccc1OCc1ccccc1F,57.1% (active)
18,COc1ccc(/C=C/C(=O)Nc2ccc(C34CC5CC(CC(O)(C5)C3)C4)cc2)cc1OC,37% (active)
19,COc1ccc(CCNC(=O)c2ccc(CS(=O)(=O)c3ccc(Br)cc3)o2)cc1OC,35% (active)
20,COc1ccc2[nH]c(=O)c(CN(Cc3cccnc3)S(=O)(=O)c3ccccc3F)cc2c1,34.9% (active)
21,O=C(NCc1ccc2c(c1)OCO2)c1c(-c2ccsc2)sc2ccccc12,21.1% (inactive)
22,Oc1ccccc1N1CCN(c2ncnc3sc(-c4ccccc4)cc23)CC1,30.2% (active)

row,Structure (SMILES),inhibition
1,CCOc1cc(/C=N/NC(=O)c2cc(-c3ccccc3)nc3ccccc23)ccc1O,19% (inactive)
2,Oc1ccc(/C=N/Nc2nc(-c3ccccc3F)nc3ccccc23)c(O)c1,38.2% (active)
3,CSCCC(NC(=O)COc1ccccc1)C(=O)OCCOc1ccc(Br)cc1 (stereo not given),21.9% (active)
4,CSc1nc(-c2ccccc2)nc(C(Cl)Cl)n1,-4.34% (inactive)
5,CCCCNc1c(-c2cccc(Sc3ccc(OC)cc3)c2)nc2ccccn12,42.4% (active)
6,Cc1cccc(NC(=O)c2nc[nH]c2C(=O)NCC(=O)OCc2ccccc2)c1,26% (active)
7,COc1ccc(CCNC2=C(Cl)C(=O)N(Cc3ccccc3)C2=O)cc1OC,31.3% (active)
8,CC(C)Oc1cc(F)ccc1-c1cc(C(=O)Nc2ccc(F)cc2)[nH]n1,26.3% (active)
9,O=c1[nH]c(CSc2ncc(-c3ccc(F)cc3)n2Cc2ccco2)nc2ccccc12,29.8% (active)
10,C=CCC[C@@H](Cc1ccc(F)cc1)C(=O)O[C@H](CNC(=O)[C@H](CC=C)CC(=O)N(CCO)Cc1ccccc1)c1ccccc1,39.2% (active)
11,O=C(N/N=C/c1ccc(Cl)c(Cl)c1)c1ccc2nc[nH]c2c1,27.9% (active)
12,O=C(CN1CCCSc2ccccc21)N1CCN(S(=O)(=O)c2cccc(F)c2)CC1,19.4% (inactive)
13,Cc1cc(Br)ccc1NC(=O)c1cnc(N2CCN(c3ccccn3)CC2)c2ccccc12,38.4% (active)
14,O=C1c2ccccc2C(=O)N1CCC#Cc1ccc2cc(C3(O)CCCCC3)oc(=O)c2c1,44% (active)
15,CCOc1ccc(NC(=O)N2CC=C(n3c(=O)[nH]c4ccccc43)CC2)cc1,19.3% (inactive)
16,CSCCC(NC(=O)COc1ccccc1)C(=O)OCC(=O)c1cc2ccccc2o1 (stereo not given),24.2% (active)
17,Cc1ccc(NC(=O)c2ccc(CSc3ncnc4nc[nH]c34)cc2)c(C)c1,17.2% (inactive)
18,Cn1c2ccccc2c(=O)c2c(=O)n(Cc3ccco3)c(COc3ccccc3)nc21,21.8% (active)
19,COc1cc2ccccc2cc1C(=O)Nc1ccc(NC(=O)c2cccs2)cc1,27.7% (active)
20,Cc1ccc(SCc2c(C(=O)N/N=C/c3cccnc3)nnn2-c2nonc2N)cc1,38.4% (active)
21,O=C(N/N=C/c1ccc(OC(=O)c2ccccc2Cl)cc1)c1ccc(O)cc1,36.3% (active)
22,Cn1c(C(=O)NCCc2ccsc2)cc2c(=O)n(C)c3ccccc3c21,27.8% (active)

row,Structure (SMILES),inhibition
1,CC(C)(C)OC(=O)NCCCCCNC(=O)c1nc[nH]c1C(=O)NCc1ccccc1,22% (active)
2,NNC(=O)CNC(c1ccccc1)c1cc(Cl)ccc1NC(=O)c1ccccc1 (stereo not given),22.9% (active)
3,Cc1cc(C(C)(C)C)oc1C(=O)N(CC(=O)NC1CCCC1)Cc1ccc(Cl)cc1,36% (active)
4,CCOC(=O)C1C(c2ccc(OC)c(OC)c2)c2c([nH][nH]c2=O)CC1(C)O (stereo not given),25.2% (active)
5,CN(c1ccccc1)S(=O)(=O)c1cc(C(=O)Nc2nc3ccccc3[nH]2)ccc1Cl,39.7% (active)
6,Cc1nn(-c2ccccc2)c(C)c1NC(=O)COC(=O)c1cc(Cl)ccc1O,32.8% (active)
7,COC(=O)c1sccc1NC(=O)c1cc(OC)c(OC)c(OC)c1,21.3% (inactive)
8,CC(=O)Nc1ccc(NC(=O)COC(=O)C2CCC(C(C)(C)C)CC2)cc1 (stereo not given),24.5% (active)
9,O=S1(=O)c2c(cccc2N2CCCCC2)O[C@H](COCc2ccccc2)CN1C1CC1,32.5% (active)
10,COC(=O)[C@@]1(Sc2ccc(C)cc2)CC(=O)N(c2cccc(SC)c2)[C@@H]1c1ccccc1,21.8% (active)
11,CC(=O)n1cc([C@H]2C=C(C(=O)N3CCOCC3)O[C@@H](OCc3ccc(CO)cc3)C2)c2ccccc21,24.4% (active)
12,COc1ccc(S(=O)(=O)N2CCCC(C(=O)Nc3ccc(NC(=O)c4ccccn4)cc3)C2)cc1 (stereo not given),29.2% (active)
13,Cc1ccc2cccc(OCCCOc3ccccc3CO)c2n1,20.3% (inactive)
14,CC/C(=N/Nc1ccccc1)c1cnnc(SC)n1,16.8% (inactive)
15,O=C(OCC(=O)N(CCc1ccccc1)Cc1ccccc1)c1ccccc1[N+](=O)[O-],33.2% (active)
16,COc1ccc(N(CC(=O)N/N=C/c2cccs2)S(=O)(=O)c2ccc(OC)c(OC)c2)cc1,25.2% (active)
17,Cc1ccccc1NC(=O)Cc1nc(COC(=O)C(C)(C)Oc2ccc(Cl)cc2)cs1,33.4% (active)
18,COC(=O)Cc1nnn2c1[C@H](C)[C@H](c1ccccc1[N+](=O)[O-])OCC2,5.35% (inactive)
19,CCN=C1SC(CC(=O)Nc2ccc(C)cc2)C(=O)N1CC (stereo not given),29.4% (active)
20,Cc1cccc(C)c1NC(=O)CNC(=O)C1CCCC1,5.58% (inactive)
21,COc1ccc(-c2cc(C(=O)Nc3ccccc3O)c3ccccc3n2)cc1,32.2% (active)
22,COC(=O)C1=C(C)N(Cc2ccc(F)cc2)C(=S)NC1c1cccc(Cl)c1 (stereo not given),23.3% (active)

row,Structure (SMILES),inhibition
1,COc1ccc(-c2cc(C(=O)N(C)Cc3ccc(OC)c(OC)c3OC)c3ccccc3n2)cc1OC,30.9% (active)
2,CC(=O)N1CCN(C(=O)c2cc(-c3ccc(Cl)s3)nc3ccccc23)CC1,26.1% (active)
3,C[C@H](NC(=O)c1nc[nH]c1C(=O)NCC(=O)OC(C)(C)C)C(=O)OCc1ccccc1,23.6% (active)
4,OC(c1ccccc1)(c1ccccc1)C1CCN(CCCOc2ccc(-c3ccsc3)cc2)CC1,40.2% (active)
5,N#Cc1cccc(NC(=O)COC(=O)c2ccccc2C(=O)c2ccc(Cl)c([N+](=O)[O-])c2)c1,36.1% (active)
6,CCN1CCc2c(C#N)c(NCc3ccccc3)nc(NCCO)c2C1,5.04% (inactive)
7,O=C(COC(=O)c1ccccc1SCC(=O)N1CCCC1)Nc1ccccc1OC(F)F,27.2% (active)
8,C[C@H](O)[C@@H]1C(=O)N2CCc3c([nH]c4c(-c5ccc6c(c5)OCO6)cccc34)[C@@H]2C[C@@H]1N(C)C(=O)c1ccco1,35.2% (active)
9,CSC(=S)N/N=C/c1c[nH]c2ccccc12,19.5% (inactive)
10,Nc1nonc1-n1nnc(C(=O)N/N=C/c2c[nH]c3ccccc23)c1-c1ccccc1,29.3% (active)
11,COc1ccc(-c2cc(C(=O)N(C)Cc3ccccc3)c3ccccc3n2)cc1,27.7% (active)
12,CC(=O)c1ccccc1OCc1ccc(C(=O)c2ccccc2)cc1,27% (active)
13,COc1ccc(CC(=O)Nc2c(C(N)=O)oc3ccccc23)cc1,22.3% (active)
14,CCNS(=O)(=O)c1ccc(CCC(=O)N2CCN(c3cc(Cl)ccc3C)CC2)cc1,37.1% (active)
15,O=C(COC(=O)CCCSc1nc2ccccc2[nH]1)Nc1ccc(Oc2ccccc2)cc1,39.8% (active)
16,CSc1ncnc2c1ncn2CC(=O)C1CCC2C3CCC4=CC(=O)CCC4(C)C3CCC12C (stereo not given),49.7% (active)
17,Cc1onc(-c2c(F)cccc2Cl)c1C(=O)Nc1cccc(S(=O)(=O)N2CCCCC2)c1,19.7% (inactive)
18,O=C(Nc1ccc(-c2nnc(-c3ccccc3)o2)cc1)c1ccc(Br)o1,16% (inactive)
19,O=C(COC(=O)c1c2c(nc3ccccc13)CCCC2)c1ccc(Br)s1,20.1% (inactive)
